Rows were chosen to be rich in hits. Some 21% of all compounds tested hit in one or more screens of this group.
Shiga toxin inh – A qHTS for Small Molecule Inhibitors of Shiga Toxin; 290,000 tested, 9.2% active; Vero cells, Shiga toxin protein synthesis inhibition reporter; inhibition, % at 38.7 µM; in the data active = inhibition mostly above about 28%, no sharp cut-off; inactive = mostly below about 43%
HCV inhibitor – qHTS Assay for Inhibitors of Hepatitis C Virus (HCV); Huh7.5.1 HCVcc-Cre infection, luciferase reporter, 44 h; Potency, µM (highest dose often 41.8 µM), most hits filed as inhibitors; 340,000 tested, 3.4% active; AID 651820, 2012
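Whole-lifecycle infectious HCVcc-Cre system; cells 1,000/well, compound then virus (~0.5 moi) added 4 h after plating, 44 h culture. Luciferase read 15 sec following 15 min substrate incubation, room temp.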
CHX counter – Cycloheximide Counterscreen for Small Molecule Inhibitors of Shiga Toxin. cell reporter, cycloheximide protein synthesis inhibition counterscreen. AID 2314, 2010. 300,000 tested, 12% active. max response, %; in the data active = max response mostly above about 13%, no sharp cut-off; inactive = mostly below about 14%; note: read at 38.3 µM for the half of the compounds with a filed dose
Pf growth 48h – Primary qHTS for delayed death inhibitors of the malarial parasite plastid, 48 hour incubation; AID 504832, 2011; 310,000 tested, 5.9% active; P. falciparum luciferase growth in erythrocytes, 48 h; Potency, µM (top dose mostly 28.7 µM), most hits filed as inhibitors
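A one-generation exposure of luciferase-tagged malaria parasites in RPMI 1640/Albumax erythrocyte culture, 37 C and 5% CO2. Inhibition is inferred from decreased luminescence after adding detection reagent.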
Pf growth 96h – Primary qHTS for delayed death inhibitors of the malarial parasite plastid, 96 hour incubation; P. falciparum luciferase reporter growth, 96 h; Potency, µM (doses to about 28.7 µM), actives largely listed as inhibitors; 320,000 tested, 6.9% active; AID 504834, 2011
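Two-generation exposure (96 h) targets delayed-death phenotype. Reporter parasites carrying integrated firefly luciferase, in red cells at 2% hematocrit and 0.05% parasitemia final, kept at 37 C, 5% CO2; luminescence loss indicates inhibition.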
AMA1-RON2 inh – qHTS for Inhibitors of AMA1-RON; Towards Development of Antimalarial Drug Lead: Primary Screen | Plasmodium falciparum AMA1 (3D7) - RON2 peptide interaction | AlphaScreen AMA1-biotinylated RON2 peptide binding | Potency, µM (top dose mostly 58.2 µM), most hits filed as inhibitors | 360,000 tested, 0.2% active | AID 720542, 2013; note: nearly all actives have a fitted effect of over 45% in size
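AMA1 (3D7) with his tag at 25 nM final met compounds first, then biotinylated RON2 peptide at 25 nM; detection used donor plus acceptor beads, 10 µg/mL apiece, read by AlphaScreen after 30 min at room temperature.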
Numbers stand for hits; 0 = inactive; ? = inconclusive; - = no result given; [ ] = dose if it differs, or a comment. Unless noted, calls come from the whole dose curve; as a rule, active = well fitted curve in the direction sought with a large enough effect; inconclusive = small, poorly fitted or top-dose-only effect, or another doubt; inactive = no such curve, though single readings can be large; an effect the other way counts as inactive or inconclusive.

SMILES	Shiga toxin inh	HCV inhibitor	CHX counter	Pf growth 48h	Pf growth 96h	AMA1-RON2 inh
COc1ccc2oc(=N)c(-c3nnc4n3CCCCC4)cc2c1	0	0	0	0	-	0
COC(CSc1nc(N)c2c3c(sc2n1)CN(C)CC3)OC	0	0	31	?	?	0
COCc1cn(CC(C)n2c(=O)c3ccccc3n2Cc2cc(C(C)C)no2)nn1 (centres undefined)	-	-	-	-	-	0
COc1cc(OC)cc(C(=O)NNS(=O)(=O)c2ccc(F)cc2)c1	0	0	0	0	?	0
Clc1ccc(OCCCCCN2CCCC2)c(Br)c1	0	10µM	0	0	?	0
CCC(C)NC(=O)C1CCN(S(=O)(=O)c2ccc(Br)s2)CC1 (centres undefined)	0	0	0	?	10.4µM	0
CC[n+]1ccc2cc(OC)c(OC)cc2c1Cc1ccc(OC)c(OC)c1	0	0	0	1.2µM	?	0
O=C(NCCN1CCN(c2ccc([N+](=O)[O-])cc2)CC1)NCc1ccccc1	0	0	0	0	0	0
COc1cccc(NC(=O)CSc2nc3ccccc3c(=O)n2C)c1	0	22.4µM	0	11.7µM	?	0
Cc1ccc(CN2CCN(CC(=O)NCCCN3CCN(c4ccc(F)cc4)CC3)C2=O)cc1	0	8.91µM	0	?	?	0
COc1ccc(OCc2cc(C(=O)N3CCCN(C(C)=O)CC3)no2)c(Cl)c1	42.7	0	32.0	0	0	0
COc1ccccc1CNC(=S)NCc1ccc(Cl)cc1	0	0	0	?	0	0
CC(C)c1cccc(C(C)C)c1NC(=O)c1ccc(-c2cc(Cl)ccc2Cl)o1	-	-	-	-	-	0
COc1ccc(-c2cc3c(=O)n(CC(=O)NCCCc4ccccc4)ncn3n2)cc1	26	0	16	0	?	0
CCOC(=O)c1nc(NCc2cccc(OC)c2)c2ccccc2n1	0	0	0	0	0	0
Cn1c(N)c(C(=O)COC(=O)c2ccccn2)c(=O)n(C)c1=O	0	0	0	0	0	0
Cc1cccc(-n2cc(CN3CCN(Cc4nccn4C)CC3)c(-c3cccc(F)c3)n2)c1	53	?	29	3.3µM	0	0
COc1cc(CN2C(=O)C(C)ON=C2c2cccs2)cc(OC)c1 (centres undefined)	-	-	-	-	-	0
Cc1ccc(C)c(N2CCN(C(=O)CCS(=O)(=O)c3ccc4c(c3)NC(=O)C(C)S4)CC2)c1 (centres undefined)	0	2.8µM	0	?	0	0
O=C(CCl)c1ccc2c(c1)CCN2C(=O)C1CC1	0	-	0	0	10µM	-
COc1ccc(NC(=O)CC(C)c2ccccc2)c([N+](=O)[O-])c1 (centres undefined)	0	0	19.0	0	0	0[11.6 µM]
CSc1ccccc1OCc1cc(C(=O)N2CCN3CCCC3C2)no1 (centres undefined)	0	0	15	0	?	0
c1ccc(COc2ccc(CN3CCN(c4ccccn4)CC3)cc2)cc1	92.9	0	41.2	-	0	0
CC(=O)OC1CC[C@@]2(C)C(=CC[C@H]3[C@@H]4CC[C@H](C(C)=O)[C@@]4(C)CC[C@@H]32)C1 (some centres undefined)	0	-	0	-	-	-
Nc1nnc(SCC(=O)Nc2cccnc2Cl)s1	-	0	-	0	0	0
SMILES	Shiga toxin inh	HCV inhibitor	CHX counter	Pf growth 48h	Pf growth 96h	AMA1-RON2 inh
CC1CCCN(CCOCCOc2ccc(Br)cc2Cl)C1 (centres undefined)	0	?	0	?	0	0
CCOC(=O)c1c(C)n(C)c2ccc(OC)c(NC(=O)CN3CCC(C(=O)OCC)CC3)c12	0	0	0	?	3.3µM	0
N#Cc1cccc(C=C(C(=O)c2ccccc2)c2ccccc2)c1	-	-	-	-	-	0
Cn1nc(C(C)(C)C)cc1C(=O)NCc1ccc2c(c1)OCO2	0	1µM	0	0	0	0
CCCCNC(=O)[C@H](Cc1c[nH]c2ccccc12)NC(=O)c1ccccc1Cl	0	0	0	?	?	0
O=S(=O)(NCCC1=CCCCC1)c1cccc2nsnc12	0	0	0	3.7µM	0	0
O=c1cc(CSc2nnnn2-c2ccccc2)nc2scc(-c3ccccc3)n12	0	0	0	?	8.3µM	0
CN1CCc2ccccc2Cc2[nH]c3ccccc3c2CC1	-	0	-	8.3µM	6.6µM	0
CC(=O)Nc1ccc2[nH]c3ccccc3c2c1	0	0	0	0	0	0
COc1ccc(CC(=O)OCC(=O)NCc2ccc(C)cc2)cc1OC	-	0	-	-	-	0
CCCNC(=O)N1[C@H]2CC[C@@H]1C(C(=O)OC)=C(c1ccc(OC)c(OC)c1)C2	-	0	-	0	0	0
O=c1c2ccccc2nc(-c2ccco2)n1-c1ccccc1	0	0	0	?	8.28µM	0
COc1ccc(S(=O)(=O)N2CCOCC2)cc1NC(=O)c1cc2c(s1)CCCC2	0	0	0	0	0	0
CC(C)CC(C(=O)O)N1C(=O)C2C3C=CC(C2C1=O)C1C(=O)N(C(CC(C)C)C(=O)O)C(=O)C31 (centres undefined)	0	0	0	0	0	0
O=C(CC1OC(=O)c2ccccc21)Nc1cc(Cl)ccc1N1CCCC1 (centres undefined)	-	?	-	?	0	0
CNC(=O)/C(C#N)=C/c1c(N(Cc2ccccc2)Cc2ccccc2)nc2ccccn2c1=O	0	?	0	?	?	0
O=C(NC1CC1)c1ccc(-n2cccc2)cc1	0	0	62	0	0	0
CCOC(=O)C(O)(c1ccc(N=c2ccccn2C)cc1)C(F)(F)F (centres undefined)	0	0	0	0	0	0
Cc1ccc(NC(=O)N2CCC(NC(=O)c3cccc(C)c3)CC2)cc1	0	0	0	?	10µM	0
CCCCn1nc2cc(C(=O)NC3CCCc4ccccc43)ccc2c1OCC (centres undefined)	0	1.8µM	0	0	?	0
CCCN1C(=O)c2cc(C(=O)NC3CCCCCC3)ccc2C1O (centres undefined)	41	0	34	0	?	0
CCCn1c(SCC(=O)N(CC)c2c(N)n(Cc3ccccc3)c(=O)[nH]c2=O)nnc1-c1ccncc1	-	0	-	-	-	0[11.6 µM]
CC(NC(=O)CCNS(=O)(=O)c1cccc2nsnc12)c1ccccc1 (centres undefined)	0	0	0	0	2.9µM	0
C=CCNC(=O)c1ccc(-n2cccc2)cc1	0	0	30	0	0	0
O=C(CSc1ccccn1)Nc1ccc(Br)cn1	0	0	21.2	0	0	0
CC1CCC2[C@@H](C)C(=O)OC3O[C@]4(C)CCC1C32OO4 (some centres undefined)	-	0	-	-	-	0
Cc1cc(OCCN2CC2)c2ccccc2n1	0	-	0	13.1µM	10.4µM	-
